Reference: PubChem BioAssay AID686979 (National Center for Advancing Translational Sciences (NCATS), 2013)
The whole screen tested about 420,000 compounds, of which about 50,000 (12%) were called active. About 26% were inconclusive and are not listed. The entries come from a sample that favours actives as a whole. Values without a mark were called inactive. Calls come from the whole dose curve; as a rule, active = well fitted inhibition curve with a large enough effect; inconclusive = small, poorly fitted or top-dose-only effect; inactive = flat fitted curve, though single readings scatter.

Test: qHTS for Inhibitors of human tyrosyl-DNA phosphodiesterase 1 (TDP1): qHTS in cells in presence of CPT; note: nearly all actives have a fitted effect of over 55% in size
Conditions: chicken DT40 Tdp1-/-;hTDP1 cells + 20 nM CPT, ATP luminescence, 48 h; series mostly up to 46.2 µM; activity change, negative = growth inhibition: at the top concentration
Method in brief: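 Chicken DT40 Tdp1-/- cells stably complemented with human TDP1 were seeded at 400 cells/well in medium containing 20 nM camptothecin, exposed to pin-transferred compounds, and grown at 37 °C for at least 48 hr. Viability was read as ATP luminescence.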
% is set by controls: 0 for no effect and ±100 for the full control effect; potency is the fitted concentration of half-maximal effect.

In order of falling “activity change, negative = growth inhibition” value:
1. CC(=O)C[C@@H]1OC[C@H](C)N1S(=O)(=O)c1ccc(C)cc1  25.5%
2. Cc1ccc2nc(SCC(=O)N3CC(C)OC(C)C3)nc(=O)n2c1 (stereo not given)  15.6%
3. O=C(COc1ccc2c(c1)CCC2)N1CCN(c2ccc(F)cc2)CC1  10.3%
4. COc1cc(OC)c(S(=O)(=O)Nc2ccccc2C(=O)O)cc1S(=O)(=O)Nc1ccccc1C(=O)O  9.05%
5. CS(=O)(=O)N1CCN(c2cccc(Cl)n2)CC1  8.45%
6. CCOC(=O)c1c(NC(=O)c2cccs2)sc(C)c1C  6.74%
7. Cc1c(NC(=S)NC(=O)CCc2ccccc2)c(=O)n(-c2ccccc2)n1C  6.66%
8. Cc1nn(CCOc2ccc(Br)cc2)c(C)c1[N+](=O)[O-]  6.55%
9. Cc1csc(NC(=O)CSc2nc(=O)n(CCCN(C)C)c3c2CCC3)n1  4.71%
10. CCn1nc(C(=O)NNS(=O)(=O)c2cc(/C=C/C(=O)O)cc(OC)c2OC)c2ccccc2c1=O  4.44%
11. COc1ccc(OCCCC(=O)OC(C)C(=O)Nc2ccccc2[N+](=O)[O-])cc1 (stereo not given)  4.09%
12. Cc1ccc(NC(=O)CSc2nc(=O)n(CCN(C)C)c3c2CCCC3)c(C)c1  3.71%
13. CC(C)CN(C(=O)CN1CCN(S(=O)(=O)c2ccccc2)CC1)c1c(N)n(CC(C)C)c(=O)[nH]c1=O  3.61%
14. O=C(O)CCCCCCCCCC[n+]1ccccc1  3.14%
15. CCn1c(SCC(=O)NC2CC2)nnc1-c1ccncc1  2.34%
16. COc1ncc2nc(-c3ccc(Cl)cc3)c(=O)n(C)c2n1  1.69%
17. COCCn1c(=O)c(-c2ccccc2)nc2cnc(N3CCOCC3)nc21  1.6%
18. CC(=O)C[C@H](O)CC(=O)[C@@H]1OC(=O)[C@@H](C)C/C=C\Cc2ccccc21  1.45%
19. NC(=O)[C@H]1CC2(CC(c3cccc(NC(=O)[C@H]4CCC(=O)N4)c3)=NO2)CN1C(=O)c1ccccc1C(=O)c1ccccc1 (stereo not given in full)  0.837%
20. Cc1cc(C)nc(NC(=O)c2cccc([N+](=O)[O-])c2)c1  0.531%
21. COCCn1cnc2c1c(=O)n(Cc1ccc(Br)cc1)c(=O)n2Cc1ccccc1  0.0958%
22. CC(=O)c1nnn(-c2ccc(Cl)cc2C#N)c1C  0%
23. COc1ccc(C2c3c(oc4ccccc4c3=O)C(=O)N2Cc2ccc3c(c2)OCO3)cc1 (stereo not given)  -0.0902%
24. CCCc1cc(=O)n2[nH]c(NCc3ccc(CC)cc3)nc2n1  -1.57%
25. COc1ccccc1OCCCn1c(-c2ccc(Cl)cc2)nc2ccccc2c1=O  -1.91%
26. CCCCn1c(N)c(N(CCOC)C(=O)c2cccc(S(=O)(=O)N3CCCCC3)c2)c(=O)[nH]c1=O  -2.83%
27. COc1ccc(CNC(=O)c2cc(=O)c3c(C)cc(C)cc3o2)cc1  -3.72%
28. COc1cccc(OC)c1C(=O)N1CCN(Cc2ccccc2F)CC1  -3.78%
29. COc1ccccc1CN1CCN(Cc2cc(OC)c(OC)cc2OC)CC1  -3.91%
30. COCCNC(=O)c1ccc(Cn2c(SCC(=O)NCC3CCCO3)nc3ccc(Br)cc3c2=O)cc1 (stereo not given)  -4.66%
31. CCCOc1ccc(C2c3c(oc4cc(C)c(C)cc4c3=O)C(=O)N2CCCN2CCOCC2)cc1 (stereo not given)  -5.72%
32. COCCCNc1nc2ccccc2nc1NS(=O)(=O)c1ccc(F)cc1  -6.29%
33. COC(=O)Cn1cc(C(=O)c2cccs2)c2ccccc21  -6.42%
34. COC(=O)c1cn(CC(=O)NCc2cccs2)c2ccccc12  -11%
35. CCCCn1nnnc1C1(C)CCC(=O)N1Cc1ccc(OC)c(OC)c1 (stereo not given)  -11.6%
36. Cc1ccc(Cc2nnc(SCC(=O)Nc3ccc(C)cc3C)[nH]c2=O)cc1  -12%
37. CSc1ncc(C(=O)Nc2ccc(C)cc2C)c(C)n1  -13.4%
38. COc1ccccc1NC(=O)c1c(Br)cnn1C  -14.9%
39. Cc1[nH]c2ccccc2c1/C=N\NC(=O)Cn1nnc(-c2ccccc2)n1  -15.7%
40. CCCCn1c(SCC(=O)NCC2CCCO2)nc2ccc(N3CCOCC3)cc2c1=O (stereo not given)  -16.2%
41. O=C(Nc1ccc(F)cc1)C(CCc1ccccc1)N1CCN(CC(=O)N2CCCC2)CC1 (stereo not given)  -16.7%
42. C=Cc1ccc(C(=O)N2CCCC(CCC(=O)N3CCN(c4ccccn4)CC3)C2)cc1 (stereo not given)  -17.8%
43. O=C(CCC(=O)c1ccccc1)NCc1cccc(C(F)(F)F)c1  -19%
44. CC(NC(=O)COc1cccnc1[N+](=O)[O-])c1ccc(Cl)cc1Cl (stereo not given)  -21.6%
45. COc1ccccc1/C=C/C(=O)OCC(=O)NC1CCCCCC1  -22.8%
46. Cc1ccc(NNC(=O)c2cccs2)cc1Cl  -23.8%
47. Cc1nn2c3cc(N4CCOCC4)ccc3nc2c2ccccc12  -24.1%
48. OC(c1ccc(Cl)cc1)C(CN1CCOCC1)c1ccccc1 (stereo not given)  -26.3%
49. COC(=O)c1cc(NC(=O)c2sc3ccccc3c2Cl)cc(C(=O)OC)c1  -28.5%
50. COc1ccc(CN2C(=O)CC(Cc3ccc(C)cc3)C2=O)cc1OC (stereo not given)  -28.9%
51. CCOC(=O)c1c(NC(=O)/C=C/c2ccco2)sc(C)c1C  -41.2%

With COC(=O)Cn1cc(/C=C/[N+](=O)[O-])c2ccccc21 the Potency was 10.3 µM (active).
In the case of O=C(N/N=C/c1c(Cl)[nH]c2ccccc12)c1sc2ccccc2c1Cl, the Potency is reported as 23.1 µM (active).
In the case of CCCCOc1ccc(CN2C(=O)C(=O)c3cc(Br)cc(C)c32)cc1OC, the Potency is reported as 0.82 µM (active).
With CCCc1c(-c2ccccc2F)ncn1Cc1ccccc1OC the Potency was 1.3 µM (active).
With CCCCc1c(-c2ccc(Br)cc2)ncn1CCc1ccccc1OC the Potency was 1.3 µM (active).
For CCCCc1c(-c2ccc(Cl)cc2)ncn1CCc1ccccc1OC, the Potency was 4.61 µM (active).
With COCCCNC(=O)CSc1nc2ccc(N3CCOCC3)cc2c(=O)n1CCc1ccccc1 the Potency was 16.4 µM (active).
With N#CCSc1nc2ccc(N3CCOCC3)cc2c(=O)n1CCc1ccccc1 the Potency was 23.1 µM (active).
In the case of Cc1ccc2oc3c(c(=O)c2c1)C(c1ccc(O)cc1)N(Cc1ccc2c(c1)OCO2)C3=O (stereo not given), the Potency is reported as 14.6 µM (active).
In the case of CCn1nc(C)c(NC(=O)/C=C/c2ccc(OC)c(COc3ccc(Br)cc3)c2)c1C, the Potency is reported as 16.4 µM (active).
For CCOC(=O)c1c(NC(=S)NC(=O)/C=C/c2cccs2)sc(C)c1C, the Potency was 20.6 µM (active).
For Cc1ccc(NC(=O)c2ccc(CSc3ncnc4nc[nH]c34)cc2)c(C)c1, the Potency was 23.1 µM (active).
For Cc1cc(C)c2oc(C(=O)Nc3ccc(S(=O)(=O)Nc4nccc(C)n4)cc3)cc(=O)c2c1, the Potency was “inactive”.
With Cc1ccc2nc(NC(=O)CSc3nc(=O)n(CCCN(C)C)c4c3CCC4)sc2c1 the Potency was 9.2 µM (active).
